# According to PubChem BioAssay (NCATS):
# Values joined by “and” are separate entries in the source; they are usually repeats but may differ in a detail not shown here. Equal values may be shown once. Records with an inconclusive call do not appear. Unmarked numbers belong to inactive results. Active and inactive are the calls of the source. Calls follow the shape of the dose curve; as a rule, active = well fitted inhibition curve with a large enough effect; inconclusive = small, poorly fitted or top-dose-only effect; inactive = flat fitted curve, though single readings scatter.
# Test system: NIH3T3
# Assay: Cytotoxic Profiling of Annotated Libraries Using Quantitative High-Throughput Screening (AID 1296008); as to max response: % is scaled to controls: 0 for no effect and ±100 for the full control effect
# Details: Five cell lines viability, CellTiter-Glo ATP luminescence, 48-72 h; max response: active compounds read low
# Procedure, shortened: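 Cells exposed to compounds for 48 or 72 hr at 37 degrees Celsius. Viability read as ATP-coupled luminescence with CellTiter-Glo after 10 min at room temperature.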
# Also: nearly all actives have a fitted effect of over 60% in size.
Structure (SMILES),outcome,max response
C[C@H]1CNCCc2ccc(Cl)cc21,inactive,
CC[C@H]1C[C@@H]2C[C@H]3c4[nH]c5ccc(OC)cc5c4CCN(C2)[C@@H]13,,-11.9%
CCCN(CCC)CCc1c[nH]c2ccccc12,,3.34%
OC(c1ccccc1)(c1ccccc1)C1CCNCC1,,-1.52%
C=CCOC(Cn1ccnc1)c1ccc(Cl)cc1Cl (centres undefined),,-13%
C[C@H]1C(=O)O[C@@H]2CCN3CC=C(COC(=O)[C@](C)(O)[C@]1(C)O)[C@H]23,,-4.3%
Nc1ccc(N)cc1,,-12%
CCOC(=O)NC(O)C(Cl)(Cl)Cl (centres undefined),,0.136%
CN1CCc2cc(Cl)c(O)cc2[C@H]2c3ccccc3CC[C@@H]21,,-2.57%
CCN(CC)CCOC(=O)C(C)(c1ccccc1)c1ccccc1,,1.33%
Cc1cccc(Cc2cnc[nH]2)c1C,,-2.68%
CCCCC1C(=O)NC(=O)N(C2CCCCC2)C1=O (centres undefined),,-9.24%
COc1cc(C[C@@H](C)N)c(OC)cc1Br,,-1.11%
CC(C)=C[C@@H]1[C@@H](C(=O)OCc2coc(Cc3ccccc3)c2)C1(C)C,,-1.15%
CNC(=O)NC(O)C(Cl)(Cl)Cl (centres undefined),,-0.697%
COP(=S)(OC)Oc1ccc(S(N)(=O)=O)cc1,,-5.5%
O=C(CCCN1CCC(n2c(=O)[nH]c3ccccc32)CC1)c1ccc(F)cc1,,0.676%
Oc1c(Br)cc(Br)cc1Br,,-1.39%

Structure (SMILES),outcome,max response
CC(C)C(Br)C(=O)NC(N)=O (centres undefined),,-7.2%
O=c1n(Cl)c(=O)n(Cl)c(=O)n1Cl,,2.85%
C[C@]12C=CC(=O)C=C1CC[C@@H]1[C@@H]2CC[C@@]2(C)[C@H]1CC[C@]2(C)O,,-13.6%
CC(C)=CCN1CC[C@@]2(C)c3cc(O)ccc3C[C@@H]1[C@@H]2C,,-2.79%
ClC1=C(Cl)C2(Cl)C(CBr)CC1(Cl)C2(Cl)Cl (centres undefined),,-4.41%
CCN(CC)C(C)C(=O)c1ccccc1 (centres undefined),,-1.81%
C[C@]12CC[C@H]3[C@@H](CC=C4C[C@@H](O)CC[C@@]43C)[C@@H]1CC[C@@H]2O,,4.53%
CCN(CC)Cc1nccn1-c1ccc([N+](=O)[O-])cc1C(=O)c1ccccc1Cl,,-7.47%
CCc1cc(OC)c(C[C@H](C)N)cc1OC,,-16.2%
O=C(NC(=O)c1c(F)cccc1F)Nc1cc(Cl)c(OC(F)(F)C(F)C(F)(F)F)cc1Cl (centres undefined),,-16.1%
COc1ccc(OC)c(CC(C)N)c1 (centres undefined),,-6.71%
CCOC(=O)NC(C)(C)Cc1ccc(Cl)cc1,,-3.93%
C[C@@H]1CC[C@H]2[C@@H](C)C(=O)O[C@@H]3O[C@@]4(C)CC[C@@H]1[C@]32OO4,,-3.92%
CC(C)(C)OC(=O)c1ncn2c1[C@@H]1CCCN1C(=O)c1c(Br)cccc1-2,inactive,
COc1ccc(C(=O)N2CCCC2=O)cc1,,-15.7% and -0.26%
CC[C@H]1C[C@H]2[C@@H]3CCC4=CC(=O)CC[C@@H]4[C@H]3CC[C@]2(C)[C@H]1O,,-0.575%
CCC1(CC)C(=O)NC(=O)NC1=O,inactive,
CN(C)CCc1c[nH]c2cccc(O)c12,,2.31%

# Test system: CRL-7250
# Assay: qHTS assay to identify novel small-molecules to repurpose for Merkel cell carcinoma treatment (AID 1296009)
# Details: MCC and control cell lines, CellTiter-Glo viability, 72 h; at 44.8 µM (top of the series) unless noted
# Procedure, shortened: (§1)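 Cells were incubated with compound for 72 hr at 37 degree celsius before CellTiter-Glo addition. Luminescence was normalized with no-cell wells as full cytotoxicity and DMSO as baseline.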
row,Structure (SMILES),outcome
1,C[C@H]1CNCCc2ccc(Cl)cc21,inactive
2,COP(=S)(OC)Oc1ccc(S(N)(=O)=O)cc1,inactive
3,CC(C)C(Br)C(=O)NC(N)=O (centres undefined),inactive
4,O=c1n(Cl)c(=O)n(Cl)c(=O)n1Cl,inactive
5,O=C(NC(=O)c1c(F)cccc1F)Nc1cc(Cl)c(OC(F)(F)C(F)C(F)(F)F)cc1Cl (centres undefined),inactive
6,CC(C)(C)OC(=O)c1ncn2c1[C@@H]1CCCN1C(=O)c1c(Br)cccc1-2,inactive
7,CN(C)CCc1c[nH]c2cccc(O)c12,inactive [at 92 µM]

# Test system: HACAT
# Assay: as above
# Details: MCC and control cell lines, CellTiter-Glo viability, 72 h; at 44.8 µM (top of the series) unless noted
# Procedure, shortened: as §1
row,Structure (SMILES),outcome
1,C=CCOC(Cn1ccnc1)c1ccc(Cl)cc1Cl (centres undefined),inactive
2,C[C@H]1C(=O)O[C@@H]2CCN3CC=C(COC(=O)[C@](C)(O)[C@]1(C)O)[C@H]23,inactive
3,Nc1ccc(N)cc1,inactive
4,CCOC(=O)NC(O)C(Cl)(Cl)Cl (centres undefined),inactive
5,CN1CCc2cc(Cl)c(O)cc2[C@H]2c3ccccc3CC[C@@H]21,inactive
6,CCN(CC)CCOC(=O)C(C)(c1ccccc1)c1ccccc1,inactive
7,CCCCC1C(=O)NC(=O)N(C2CCCCC2)C1=O (centres undefined),inactive
8,CC(C)=C[C@@H]1[C@@H](C(=O)OCc2coc(Cc3ccccc3)c2)C1(C)C,inactive
9,CNC(=O)NC(O)C(Cl)(Cl)Cl (centres undefined),inactive
10,COP(=S)(OC)Oc1ccc(S(N)(=O)=O)cc1,inactive
11,O=C(CCCN1CCC(n2c(=O)[nH]c3ccccc32)CC1)c1ccc(F)cc1,inactive
12,O=c1n(Cl)c(=O)n(Cl)c(=O)n1Cl,inactive
13,ClC1=C(Cl)C2(Cl)C(CBr)CC1(Cl)C2(Cl)Cl (centres undefined),inactive
14,CCN(CC)C(C)C(=O)c1ccccc1 (centres undefined),inactive
15,C[C@]12CC[C@H]3[C@@H](CC=C4C[C@@H](O)CC[C@@]43C)[C@@H]1CC[C@@H]2O,inactive
16,CCN(CC)Cc1nccn1-c1ccc([N+](=O)[O-])cc1C(=O)c1ccccc1Cl,inactive
17,O=C(NC(=O)c1c(F)cccc1F)Nc1cc(Cl)c(OC(F)(F)C(F)C(F)(F)F)cc1Cl (centres undefined),inactive
18,COc1ccc(OC)c(CC(C)N)c1 (centres undefined),inactive [at 92 µM]
19,C[C@@H]1CC[C@H]2[C@@H](C)C(=O)O[C@@H]3O[C@@]4(C)CC[C@@H]1[C@]32OO4,inactive
20,CCC1(CC)C(=O)NC(=O)NC1=O,inactive
21,CN(C)CCc1c[nH]c2cccc(O)c12,inactive [at 92 µM]
